Reference: PubChem BioAssay (NCATS)
Values joined by “and” are separate entries in the source; they are usually repeats but may differ in a detail not shown here. Equal entries are not always repeated. Values without a mark were called inactive. Inconclusive results are not listed. A call without a number means that no potency is given here. Active and inactive are the calls of the source. Unless noted, calls come from the whole dose curve; as a rule, active = well fitted curve in the direction sought with a large enough effect; inconclusive = small, poorly fitted or top-dose-only effect, or another doubt; inactive = no such curve, though single readings can be large; an effect the other way counts as inactive or inconclusive.

Legend:
[1] = molecular target: Glutathione peroxidase 1 (Homo sapiens) (UniProt P07203); experiment: Primary qHTS Assay for Inhibitors of Recombinant Selenoprotein Glutathione Peroxidase 1 (GPX1) (AID 1845191); note: nearly all actives have a fitted effect of over 65% in size
Sequence of Glutathione peroxidase 1 (Homo sapiens) (P07203 whole entry, looked up): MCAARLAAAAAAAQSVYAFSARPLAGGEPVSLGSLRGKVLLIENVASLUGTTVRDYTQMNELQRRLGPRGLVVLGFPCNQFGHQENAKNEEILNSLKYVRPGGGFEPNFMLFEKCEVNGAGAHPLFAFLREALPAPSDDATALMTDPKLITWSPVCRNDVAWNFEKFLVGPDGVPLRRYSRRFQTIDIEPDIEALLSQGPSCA
In short: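 GPX1 10 nM, GR 100 nM, GSH 1 mM, NADPH 0.5 mM, CHP 0.5 mM (final). 30-min cpd preincubation, RT. Ex340/Em450 read t=0, t=15 min.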

[2] = molecular target: Glucocorticoid receptor (Homo sapiens) (UniProt P04150); experiment: qHTS assay for small molecule antagonists of glucocorticoid receptor signaling (AID 588533; active = well fitted inhibition curve with a large enough effect in the signal ratio, with a control signal flat, not every such curve was filed as active; the % refers to the signal ratio;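 note: cells stimulated with 2 nM dexamethasone as agonist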; note: potency is the fitted concentration of half-maximal effect)
Sequence of Glucocorticoid receptor (Homo sapiens) (P04150 whole entry, looked up): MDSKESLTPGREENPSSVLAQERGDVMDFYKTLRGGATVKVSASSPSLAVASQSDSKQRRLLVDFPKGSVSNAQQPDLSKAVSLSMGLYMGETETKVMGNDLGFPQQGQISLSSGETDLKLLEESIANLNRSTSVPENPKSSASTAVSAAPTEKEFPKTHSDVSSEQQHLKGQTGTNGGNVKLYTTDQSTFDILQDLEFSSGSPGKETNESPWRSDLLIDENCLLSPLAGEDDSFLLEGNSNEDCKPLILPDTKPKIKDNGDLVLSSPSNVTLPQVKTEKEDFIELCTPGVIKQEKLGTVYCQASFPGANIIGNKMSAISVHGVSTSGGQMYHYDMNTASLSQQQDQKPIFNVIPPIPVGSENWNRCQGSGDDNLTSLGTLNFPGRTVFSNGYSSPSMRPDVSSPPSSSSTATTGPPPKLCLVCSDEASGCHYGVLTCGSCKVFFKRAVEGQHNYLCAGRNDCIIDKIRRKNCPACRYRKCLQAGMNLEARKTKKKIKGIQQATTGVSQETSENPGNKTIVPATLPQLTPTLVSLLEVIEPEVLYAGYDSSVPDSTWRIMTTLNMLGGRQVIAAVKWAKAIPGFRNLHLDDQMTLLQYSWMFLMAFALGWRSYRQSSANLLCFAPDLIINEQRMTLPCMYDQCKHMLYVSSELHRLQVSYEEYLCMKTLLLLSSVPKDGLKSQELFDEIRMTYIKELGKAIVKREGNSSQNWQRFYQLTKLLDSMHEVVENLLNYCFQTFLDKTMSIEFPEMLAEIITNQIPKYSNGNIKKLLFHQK
In short: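 Antagonist-mode qHTS: compound titrations added to GRE-bla HeLa cells, then dexamethasone 2 nM final; 18 h, 37 C. CCF4 FRET fluorescence normalized to dexamethasone and DMSO; IC50 from Hill fit.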

[3] = molecular target: Cytochrome P450 3A4 (Homo sapiens) (UniProt P08684); experiment: qHTS Assay for Activators of Cytochrome P450 3A4 (AID 885); note: nearly all actives have a fitted effect of over 65% in size
Sequence of Cytochrome P450 3A4 (Homo sapiens) (P08684 whole entry, looked up): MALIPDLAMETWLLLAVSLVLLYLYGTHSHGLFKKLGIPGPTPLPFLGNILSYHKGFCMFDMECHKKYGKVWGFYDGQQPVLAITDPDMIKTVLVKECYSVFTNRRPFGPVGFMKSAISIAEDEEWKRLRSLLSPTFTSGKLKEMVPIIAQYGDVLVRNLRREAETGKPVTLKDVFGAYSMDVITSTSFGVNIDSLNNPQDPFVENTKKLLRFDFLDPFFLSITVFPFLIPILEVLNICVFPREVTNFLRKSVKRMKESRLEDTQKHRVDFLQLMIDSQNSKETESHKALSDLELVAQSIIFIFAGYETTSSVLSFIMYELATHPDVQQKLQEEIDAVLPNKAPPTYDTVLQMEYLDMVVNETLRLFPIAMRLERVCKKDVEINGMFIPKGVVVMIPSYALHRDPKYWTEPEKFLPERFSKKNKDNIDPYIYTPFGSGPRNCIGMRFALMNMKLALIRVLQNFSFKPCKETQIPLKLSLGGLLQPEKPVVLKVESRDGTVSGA
In short: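 Luminescent readout of luciferin formed from 25 uM Luciferin-PPXE (KM level) by 20 nM CYP3A4 in 200 mM KPO4, with 60 min NADPH-driven reaction at room temperature after 10 min compound exposure. Ketoconazole (57 uM) defined 100% inhibition.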

[4] = Cell Viability - LYMP2-005 (AID 967); note: series mostly up to about 92 µM
In short: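 Human lymphoblastoid LYMP2-005 cells, 2,500 per well in complete medium, rested 5 h at 37C then compound-treated 24 h at 37C. Intracellular ATP read by CellTiter-Glo luminescence after 30 min at room temperature; AC50 from Hill-equation fits of concentration-response data.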

[5] = qHTS assay to identify small molecules that stimulate interleukin-8 (IL-8) secretion (AID 651758; active = well fitted activation curve with a large enough effect in the signal ratio; the % refers to the signal ratio)
In short: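 Quantitative HTS in THP-1 monocytic cells at 2000 cells per well, with 16 hrs compound incubation at 37 C. IL-8 in the medium was then quantified by HTRF immunoassay, read after 1-3 hrs at room temperature.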

[6] = molecular target: Bile acid receptor (Homo sapiens) (UniProt Q96RI1); experiment: qHTS assay for small molecule agonists of farnesoid X receptor signaling (AID 588527; calls by dose curve; note: series mostly up to about 77 µM); settings: HEK293T FXR-UAS-bla, beta-lactamase ratio, 16 h; active compounds read high
Sequence of Bile acid receptor (Homo sapiens) (Q96RI1 whole entry, looked up): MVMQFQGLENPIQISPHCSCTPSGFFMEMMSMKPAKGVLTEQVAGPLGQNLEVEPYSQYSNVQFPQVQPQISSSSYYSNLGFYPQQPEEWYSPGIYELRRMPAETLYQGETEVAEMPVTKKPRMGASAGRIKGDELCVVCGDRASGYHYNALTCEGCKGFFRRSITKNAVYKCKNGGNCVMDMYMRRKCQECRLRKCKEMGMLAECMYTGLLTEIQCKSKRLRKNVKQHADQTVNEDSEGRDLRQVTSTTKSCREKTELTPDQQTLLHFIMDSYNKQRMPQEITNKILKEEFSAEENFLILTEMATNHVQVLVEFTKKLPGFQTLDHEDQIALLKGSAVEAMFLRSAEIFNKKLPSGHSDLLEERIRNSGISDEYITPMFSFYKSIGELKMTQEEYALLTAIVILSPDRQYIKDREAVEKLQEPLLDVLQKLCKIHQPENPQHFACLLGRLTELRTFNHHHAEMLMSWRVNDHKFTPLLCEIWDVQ
In short: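 Agonist-mode beta-lactamase reporter in GeneBLAzer FXR-UAS-bla HEK293T cells, titration up to 92 uM, 16 h exposure at 37 C, CCF4 fluorescence. Response scaled to DMSO (0%) and 100 uM chenodeoxycholic acid (100%), then Hill-fitted for EC50 and efficacy.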

[7] = molecular target: Androgen receptor (Homo sapiens) (UniProt P10275); experiment: qHTS assay for small molecule agonists of androgen receptor signaling (AID 588515; active = well fitted curve in the direction sought with a large enough effect in the signal ratio, with a control signal flat; the % refers to the signal ratio); settings: AR-UAS-bla HEK293, beta-lactamase ratio, agonist 16 h; active compounds read high
Sequence of Androgen receptor (Homo sapiens) (P10275 whole entry, looked up): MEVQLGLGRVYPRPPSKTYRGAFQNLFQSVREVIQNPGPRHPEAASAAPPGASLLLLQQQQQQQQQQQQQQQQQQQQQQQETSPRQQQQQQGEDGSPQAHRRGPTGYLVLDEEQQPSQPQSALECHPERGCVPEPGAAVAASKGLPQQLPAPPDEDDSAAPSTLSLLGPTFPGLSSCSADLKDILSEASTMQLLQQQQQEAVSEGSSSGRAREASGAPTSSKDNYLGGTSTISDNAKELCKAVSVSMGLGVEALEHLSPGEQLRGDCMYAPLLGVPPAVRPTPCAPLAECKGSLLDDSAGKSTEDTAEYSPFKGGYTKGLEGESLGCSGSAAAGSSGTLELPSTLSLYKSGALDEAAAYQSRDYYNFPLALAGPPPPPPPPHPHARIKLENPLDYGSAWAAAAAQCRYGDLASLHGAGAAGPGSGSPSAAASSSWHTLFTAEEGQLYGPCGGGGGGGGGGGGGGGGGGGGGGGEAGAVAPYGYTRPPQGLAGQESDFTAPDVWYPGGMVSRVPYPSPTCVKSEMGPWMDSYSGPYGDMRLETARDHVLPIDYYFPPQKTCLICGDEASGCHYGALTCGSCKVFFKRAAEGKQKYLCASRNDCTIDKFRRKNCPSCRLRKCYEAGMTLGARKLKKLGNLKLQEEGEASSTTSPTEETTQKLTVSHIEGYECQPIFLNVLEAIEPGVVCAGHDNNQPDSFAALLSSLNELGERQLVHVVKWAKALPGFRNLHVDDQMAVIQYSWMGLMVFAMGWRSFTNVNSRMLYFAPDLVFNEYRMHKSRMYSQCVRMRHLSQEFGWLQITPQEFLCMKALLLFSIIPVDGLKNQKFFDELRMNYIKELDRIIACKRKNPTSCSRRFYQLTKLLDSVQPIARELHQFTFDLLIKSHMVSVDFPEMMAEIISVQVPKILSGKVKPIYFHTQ
In short: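 Stimulation of an AR-responsive β-lactamase reporter in GripTite HEK293 cells was measured after 16 h compound exposure at 37 °C, via CCF4 fluorescence after 2 h RT. EC50 from Hill fits, normalized to R1881 at 30 nM.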

[8] = molecular target: Androgen receptor (Homo sapiens) (UniProt P10275); experiment: qHTS assay for small molecule antagonists of androgen receptor signaling (AID 588516; active = well fitted curve in the direction sought with a large enough effect in the signal ratio, with a control signal flat, not every such curve was filed as active; the % refers to the signal ratio)
In short: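 AR-UAS-bla GripTite HEK 293 cells (2000/well) treated with compound titrations plus 10 nM R1881 for 16 h at 37C. Beta-lactamase read by CCF4 FRET (460/530 nm); IC50 from Hill fits, normalized to R1881 and DMSO control wells.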

C=CCN1CC[C@]2(C)c3cc(O)ccc3CC1[C@@H]2C
Potency [1]: inactive

CC(=O)C1=C(O)[C@@H]2[C@H]3c4c[nH]c5cccc(c45)C[C@H]3C(C)(C)N2C1=O
Potency [1]: inactive

C[C@]12CC[C@H]3[C@@H](CCC4=CC(=O)CC[C@@]43C)[C@@H]1CC[C@@H]2O
Potency [2]: 7.08 µM (active)

COC1=CC(=O)O[C@@H](/C=C/c2ccc3c(c2)OCO3)C1
Potency [3]: inactive
Potency [4]: inactive
Potency [2]: inactive

Cc1ccc(-n2nccn2)c(C(=O)N2CCN(c3nc4cc(Cl)ccc4o3)CC[C@H]2C)c1
Potency [1]: inactive

Cc1ccccc1N
Potency [3]: inactive
Potency [4]: inactive
Potency [5]: inactive

O=NN(c1ccccc1)c1ccccc1
Potency [4]: inactive
Potency [2]: inactive
Potency [5]: inactive

Oc1ccc(Cl)cc1Cl
Potency [4]: inactive
activation [6]: -2.46% and -2.63%

Clc1cccc(C(Cl)(Cl)Cl)n1
Potency [3]: inactive
Potency [4]: inactive
activation [7]: -4.18%
Potency [8]: inactive
activation [6]: 0.959% and 2.76%
Potency [5]: inactive

Cc1ccc2ccccc2c1
activation [7]: 23%
Potency [8]: inactive

CC(C)(C)OOC(C)(C)C
activation [6]: -0.0913%
Potency [2]: inactive
Potency [5]: inactive

O=C(Cl)/C=C/C(=O)Cl
activation [7]: 8.8%
Potency [8]: inactive

C=CCOC(C)=O
activation [7]: -7.35%
activation [6]: -1.61%

CCCSC(=O)Cl
activation [6]: 0.0371%
Potency [2]: inactive
Potency [5]: inactive

[O-][Br+2]([O-])O
Potency [4]: inactive
activation [7]: 4.89% and 1.1%
Potency [8]: inactive
Potency [2]: inactive
Potency [5]: inactive

CC(Cl)Cl
Potency [4]: inactive
Potency [2]: inactive

Nc1ccccc1Cl
activation [7]: 9.37%
activation [6]: -1.66%

CN=C=S
activation [6]: 2.73% and -2.27%

C=CCOC(=O)c1ccccc1N
Potency [8]: inactive
Potency [2]: inactive
Potency [5]: inactive

ClCBr
activation [6]: -2.9%
Potency [5]: inactive

Brc1ccccc1
activation [7]: 9.26% and -0.282%
Potency [8]: inactive
